Many of the other results were omitted from the sample, so hits are more common in it than they were.
TDP1 cell noCPT: qHTS for Inhibitors of human tyrosyl-DNA phosphodiesterase 1 (TDP1): qHTS in cells in absence of CPT; Potency, µM (doses to about 46.2 µM), usual class: inhibitors; DT40 Tdp1-/- hTDP1 cells, no CPT, ATP luminescence, 48 h; hit rate 15% among 420,000; AID 686978, 2013; also: nearly all actives have a fitted effect of over 55% in size
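Seeded 400 DT40-hTDP1 cells/well (vehicle DMSO, no 20 nM CPT); pinned compounds; ≥48 hr at 37 °C; CellTiter-Glo luminescence as viability measure.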
12-LOX inh: blocks human arachidonate 12S-lipoxygenase; purified 12hLO, xylenol orange hydroperoxide absorbance; Potency, µM (series often up to 108 µM), actives largely listed as inhibitors; hit rate 1.1% among 580,000; P18054; AID 1671190
Target sequence (P18054 whole entry, looked up): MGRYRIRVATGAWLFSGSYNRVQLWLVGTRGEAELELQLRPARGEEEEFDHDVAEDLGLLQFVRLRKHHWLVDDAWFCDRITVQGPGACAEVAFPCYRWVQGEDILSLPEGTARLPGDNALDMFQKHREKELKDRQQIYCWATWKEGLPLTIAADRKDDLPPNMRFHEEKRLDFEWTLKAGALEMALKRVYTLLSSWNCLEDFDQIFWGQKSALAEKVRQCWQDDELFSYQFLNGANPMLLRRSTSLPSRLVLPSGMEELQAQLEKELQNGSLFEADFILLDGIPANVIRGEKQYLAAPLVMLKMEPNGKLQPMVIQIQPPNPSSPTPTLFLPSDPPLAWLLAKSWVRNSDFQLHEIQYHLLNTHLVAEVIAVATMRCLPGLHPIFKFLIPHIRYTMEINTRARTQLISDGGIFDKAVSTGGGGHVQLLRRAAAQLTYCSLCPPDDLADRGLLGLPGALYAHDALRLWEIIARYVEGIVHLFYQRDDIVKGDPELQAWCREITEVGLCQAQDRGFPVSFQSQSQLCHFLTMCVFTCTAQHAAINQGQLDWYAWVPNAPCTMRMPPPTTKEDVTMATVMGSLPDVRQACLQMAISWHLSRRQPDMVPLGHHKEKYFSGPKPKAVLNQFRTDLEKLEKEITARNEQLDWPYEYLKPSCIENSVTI
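Hydroperoxide product was detected by ferrous iron/xylenol orange as the 573 to 405 nm absorbance ratio. Arachidonic acid at 40 uM (final) was turned over for 30 min at room temperature by 150 nM human 12hLO, pH 7.0 Hepes buffer, after 15 min compound preincubation.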
HT1080NT lethal: kills 2HG-producing HT-1080-NT fibrosarcoma cells | Potency, µM (titrated, usually from 46.1 µM), hits mostly cytotoxic | HT-1080-NT fibrosarcoma viability, CellTiter-Glo ATP luminescence, 48 h | hit rate 1.6% among 360,000 | AID 686970;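 also: NT is the 2HG producing partner of a matched IDH1 knockdown line; nearly all actives have a fitted effect of over 55% in size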
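A 48-hour cytotoxicity screen used HT-1080-NT cells plated 2 hours before compound delivery. ATP-based CellTiter-Glo luminescence measured viability, normalized to DMSO and no-cell controls.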
IL1B secr inh: inflammasome signaling inhibition, IL-1 beta readout; THP-1 LPS/ATP IL-1B secretion, AlphaLISA, 16 h; active compounds read low; AID 743279; activity change, % at 57.5 µM; hit rate 4.7% among 360,000; in the data active = activity change below about -50%; inconclusive = mostly about -30% to -49%
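THP-1 cells pretreated 1 hr with compounds (up to 57.5 uM final), then stimulated with LPS (250 ng/mL final) plus ATP (1.25 mM final); secreted IL-1B measured by AlphaLISA after 16 hr, decreased signal indicating inhibition.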
HT1080 IDH1KD tx: toxicity to HT-1080 IDH1 knockdown cells (counter line); HT-1080 IDH1 knockdown viability, ATP luminescence, 48 h; Potency, µM (top dose mostly 46.1 µM), actives largely listed as cytotoxic; hit rate 2% among 360,000
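IDH1KD HT-1080 cells, 750/well, RPMI + 5% FBS; compound pinned after 2 h settling; 48 h, 37 °C; CellTiter-Glo luminescence; % activity normalised to DMSO and no-cell wells; curves fitted, classed by r2 and efficacy.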
TDP1 cell CPT: growth inhibition of DT40 Tdp1-/-;hTDP1 cells with camptothecin (screen for TDP1 inhibitors). hit rate 12% among 420,000. Potency, µM (titrated, usually from 46.2 µM), usual class: inhibitors. AID 686979. chicken DT40 Tdp1-/-;hTDP1 cells + 20 nM CPT, ATP luminescence, 48 h; also: nearly all actives have a fitted effect of over 55% in size
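Chicken DT40 Tdp1-/- cells stably complemented with human TDP1 were seeded at 400 cells/well in medium containing 20 nM camptothecin, exposed to pin-transferred compounds, and grown at 37 °C for at least 48 hr. Viability was read as ATP luminescence.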
Numbers stand for hits; n = inactive; u = inconclusive; x = no result given; ! = not confirmed by another sample; [ ] = another dose, or the depositor's remark. Unless noted, calls follow the shape of the dose curve; as a rule, active = well fitted curve in the direction sought with a large enough effect; inconclusive = small, poorly fitted or top-dose-only effect, or another doubt; inactive = no such curve, though single readings can be large; an effect the other way counts as inactive or inconclusive.

SMILES	TDP1 cell noCPT	12-LOX inh	HT1080NT lethal	IL1B secr inh	HT1080 IDH1KD tx	TDP1 cell CPT
COc1ccc(CN(C)Cc2nc3scc(-c4ccccc4)c3c(=O)[nH]2)cc1OC	6.5µM	n	n	n	n	13µM
O=C1CN(C(=O)c2cc(Br)c(Br)s2)c2ccccc2N1	13µM	n	u	n	21µM	u
O=C(Cn1ncc(Cl)c(Cl)c1=O)N1CCOCC1	13µM	n	12µM	-99	13µM	u
CC(C)(C)n1nnnc1C(c1ccc(C#N)cc1)N1CCCC2(CCCCC2)C1 (stereo not given)	23.1µM	n	n	u	n	20.6µM
COc1ccc(CN2C(=O)c3ccccc3C2=O)cc1C(=O)OCC(=O)NC1CCCCC1	n	n	n	n	n	n
COc1cc(C(=O)Nc2ccc3oc(-c4ccc(C)c(Br)c4)nc3c2)cc(OC)c1OC	8.2µM	n	x	x	x	21µM
Cc1noc2ncnc(NCc3cccc(Cl)c3)c12	18µM	n	x	x	x	16µM
CCCC(=O)Nc1ccc(C2C(=O)c3ccccc3C2=O)cc1	u	n	n	n	n	16µM
Cc1c(C(=O)NCCC2=CCCCC2)sc2ncnc(N3CCCCC3C)c12 (stereo not given)	n	u	n	-80	n	u
CCN1CCN(C(=O)CS(=O)(=O)Cc2nc(-c3cccc(OC)c3)oc2C)CC1	n	n	n	n	n	n
Cc1cnc(C(=O)N2CCCC(N3CCN(c4cccc(C(F)(F)F)c4)CC3)C2)cn1 (stereo not given)	u	n	n	-62	n	23µM
CCOC(=O)C1=C(COC(=O)COc2ccc(C#N)cc2)NC(=O)NC1C (stereo not given)	16µM	u	n	n	n	n
COc1ccccc1CNC(=O)CSCc1cnn(-c2ccccc2)c1-n1cccc1	16µM	n	n	n	n	u
O=C(CCC(=O)Nc1ccc(F)cc1)N/N=C/c1ccccc1O	u	n	n	n	n	u
CS(=O)(=O)N(C1CCOCC1)C1CN(C(=O)CCc2c[nH]c3ccccc23)C1	x	n	x	x	x	x
COc1ccc(NC(=O)CN2CCN(CC(=O)Nc3ccccc3Cl)CC2)cc1Cl	12µM	n	n	-51	n	15µM
CCCCn1nc(NC(=O)CCC)c2cc3cc(OC)ccc3nc21	u	n	n	n	n	n
COc1ccc(C)cc1NC(=O)CCn1nc(-c2cccs2)oc1=O	x	n	x	x	x	x
Cc1cc2c(cc1C)C(c1ccccc1Br)CC(=O)N2 (stereo not given)	u	n	n	n	n	u
CCn1cc(C(=O)N2CCCC(N3CCN(c4cccc(C(F)(F)F)c4)CC3)C2)cn1 (stereo not given)	u	n	n	n	n	u
COc1cc(OC)cc(C2=Cc3ccc(OC)cc3C(CC(C)=O)N2c2ccc(C#CC3(O)CCCCC3)cc2)c1 (stereo not given)	20.6µM	u	n	n	n	u
O=C(NC(=S)N(CCc1ccccc1)CCc1ccccc1)c1ccco1	12µM	u	n	n	n	18µM
Cc1cc(=O)n(CC(=O)N2CCCC2)c(-c2ccccc2)n1	x	n	x	x	x	x
CC(=O)NCCNC(=O)CN1CCCC(c2nc3ccccc3o2)C1 (stereo not given)	x	n	x	x	x	x
Cc1nc2ccc(C(=O)OCC(=O)NC(C)C34CC5CC(CC(C5)C3)C4)cc2nc1C (stereo not given)	x	n	x	x	x	x
SMILES	TDP1 cell noCPT	12-LOX inh	HT1080NT lethal	IL1B secr inh	HT1080 IDH1KD tx	TDP1 cell CPT
Cc1ccc(S(=O)(=O)NCC(c2ccco2)N2CCN(c3ccccc3F)CC2)cc1 (stereo not given)	16.4µM	n	x	x	x	u
c1cc2c(cc1OC1CN(CC3CCCCC3)C1)OCO2	x	n[12.5 µM]	x	x	x	x
CCC(=O)C1=C(c2ccccc2)N(C(=O)CC)n2c(nnc2-c2ccccc2)S1	n	n	x	x	x	u
COc1ccccc1-n1c(SCC(=O)N2CCc3ccccc32)nc2c(c1=O)SCC2	7.3µM	n	n	n	n	9.2µM
COc1cc(C(=O)Nc2ccc3c(c2)nc2n3CCN(C(C)C)C2)cc(OC)c1OC	x	n	x	x	x	x
O=C(O)/C=C/c1c(F)cccc1Cl	x	n	x	x	x	x
CCCn1c(NCCN(CC)CC)nc2c1c(=O)[nH]c(=O)n2C	x	n	x	x	x	x
Cc1cccc(N2CCN(c3ccc4cc(S(=O)(=O)N5CCCCC5)ccc4n3)CC2)c1C	12µM	n	n	n	n	12µM
Cc1noc(-c2cn(C3CCN(C(=O)c4cccc(Cl)c4)CC3)nn2)n1	x	n	x	x	x	x
CCCC[C@H]1COCCS(=O)(=O)N1Cc1ccc(F)cc1	u	n	n	n	n	u
Cc1ccc(/C=N/NC(=O)c2ccccc2OCc2cccc(Br)c2)o1	7.31µM	n	n	-99.4	n	6.51µM
CCN1CCCC1CNC(=O)c1c(C)nn(-c2ccc(F)cc2)c1-n1cccc1 (stereo not given)	x	n	x	x	x	x
CCN(CC)Cc1c(NC(=O)c2ccc(OC)cc2)sc2c1CCCC2	u	n	x	x	x	18.4µM
COc1ccc(F)cc1-c1ccc(C(=O)O)cc1	x	n[12.5 µM]	x	x	x	x
CC1=C(C)C(=O)C(N2CCOCC2)=CC1=O	15µM	n	n	n	n	16µM
COc1cc2c(cc1OC)C(COc1ccc3c(C)cc(=O)oc3c1)N(C(=O)c1cccc(OC)c1OC)CC2 (stereo not given)	23µM	n	x	x	x	u
CCn1nc(C)cc1C(=O)N1CCc2c([nH]c3ccccc23)C1c1cc(F)ccc1F (stereo not given)	u	n	u	u	23.1µM	u
N#Cc1ccc(CSc2ccccc2C(=O)Nc2ccc3c(c2)OCCCO3)cc1	x	14.1µM	x	x	x	x
CCCCc1c(-c2ccccc2OC)ncn1Cc1ccc(Cl)cc1Cl	x	31.6µM	x	x	x	x
CCC(=O)N1Cc2cc(C(=O)NCC(F)(F)F)nc(-c3cccc(-c4cncnc4)c3)c2[C@H]1CCO	n	u	n	n	n	n
Cc1ccc(Nc2nc(N)nc(CN3CCCCCC3)n2)c(C)c1	u	n	n	n	n	u
Cc1sc(NC(=O)c2cc(-c3ccc(Cl)cc3)nc3ccccc23)c(C(N)=O)c1C	10.3µM	u	n	n	n	8.2µM
Cc1ccc[n+]([O-])c1C	x	n	x	x	x	x
CS(=O)(=O)c1ccc(-c2cnc([C@@H]3COCCN3Cc3ccccc3)[nH]2)cc1	x	n	x	x	x	x
CS(=O)(=O)NC1CCN(C(=O)c2cc(Br)ccc2F)CC1	x	n	x	x	x	x
COc1ccc(Nc2nc(N3CCCCC3)c3ccccc3n2)cc1	18.4µM	28.2µM	n	-101.2	u	18.4µM
